# Whole data set: some 140,000 sequences, median “enrichment ratio after two sorts for PhoP signalling” near 0, cut for the highest 2% near 11. The list comes from a sample in which the highest values are over-represented; it also holds similar and randomly drawn sequences.
# B1: PhoQ; a variant is named by its letters at X, in order, P23837 (parent)
# chain: MKKLLRLFFPLSLRVRFLLATAAVVLVLSLAYGMVALIGYSVSFDKTTFRLLRGESNLFYTLAKWENNKLHVELPENIDKQSPTMTLIYDENGQLLWAQRDVPWLMKMIQPDWLKSNGFHEIEADVNDTSLLLSGDHSIQQQLQEVREDDDDAEMTHSVAVNVYPATSRMPKLTIVVVDTIPVELKSSYMVWSWFIYVLSANLLLVIPLLWVAAWWSLRPIEALAKEVRELEEHNRELLNPATTRELTSLVRNLNRLLKSERERYDKYRTTLTDLTHSLKTPLXXLQXXLRSLRSEKMSVSDAEPVMLEQISRISQQIGYYLHRASMRGGTLLSRELHPVAPLLDNLTSALNKVYQRKGVNISLDISPEISFVGEQNDFVEVMGNVLDNACKYCLEFVEISARQTDEHLYIVVEDDGPGIPLSKREVIFDRGQRVDTLRPGQGVGLAVAREITEQYEGKIVAGESMLGGARMEVIFGRQHSAPKDE
# Variants of: B1
# Test: enrichment ratio after two sorts for PhoP signalling (ratio (wild type AVST 3.29)); higher = more functional
# Conditions: with PhoP (E. coli)
row,Variant,enrichment ratio
1,SYTR,≤ 0.25
2,VVCY,≤ 0.25
3,GKAF,≤ 0.25
4,SEGG,9.05
5,SLVI,2.14
6,SEFA,1.84
7,SEVR,12.1
8,SEVI,12.2
9,SEVG,25.6
10,SLVR,0.339
11,SCVR,1.05
12,SEVC,9.44
13,SEFG,15.8
14,SEVA,10.3
15,SEFE,4.76
16,RKKT,≤ 0.25
17,SLWN,≤ 0.25
18,RRRI,≤ 0.25
19,PERI,≤ 0.25
20,FFGE,≤ 0.25
21,YKRH,≤ 0.25
22,VSRE,≤ 0.25
23,VRMG,≤ 0.25
24,HGFC,≤ 0.25
25,SPWG,≤ 0.25
26,SEMS,14.3

row,Variant,enrichment ratio
1,SCVS,3.13
2,SEWG,17.3
3,SLVS,1.29
4,SEMD,1.79
5,SEMK,7.11
6,SEVS,20.4
7,SQWG,≤ 0.25
8,SEMI,17.1
9,SEMN,4.75
10,SEMQ,8.89
11,HDQV,≤ 0.25
12,HCLM,≤ 0.25
13,NDAA,≤ 0.25
14,NRLG,≤ 0.25
15,NMCH,≤ 0.25
16,HTPK,≤ 0.25
17,PDYQ,≤ 0.25
18,ANWA,≤ 0.25
19,HDKT,≤ 0.25
20,SAHC,≤ 0.25
21,SLVK,1.38
22,SEEG,2.48
23,SEVK,12.3
24,SEMG,21.5
25,SEGS,4.52
26,SEKK,≤ 0.25

row,Variant,enrichment ratio
1,EACH,2.01
2,FYVQ,≤ 0.25
3,GYNI,≤ 0.25
4,LYDQ,≤ 0.25
5,FPLV,≤ 0.25
6,QGLV,7.45
7,FGLV,11.7
8,FGLA,12.2
9,FGLT,9.94
10,FGLS,8.38
11,HKVW,≤ 0.25
12,VDRE,≤ 0.25
13,EAAG,≤ 0.25
14,CVSY,≤ 0.25
15,NSSY,≤ 0.25
16,FSSY,0.259
17,TSSY,14.6
18,KSSY,≤ 0.25
19,CSSY,17.5
20,KMIV,≤ 0.25
21,IVGD,≤ 0.25
22,TDFN,≤ 0.25
23,LNSM,0.463
24,CLSF,10.1
25,CLSM,22.7
26,MNSM,9.22

row,Variant,enrichment ratio
1,AKSM,15.5
2,PLSM,≤ 0.25
3,TNSM,23.5
4,ADSM,≤ 0.25
5,VLSM,0.436
6,TLSM,25.5
7,SLSM,8.94
8,AHSM,4.11
9,IDFI,≤ 0.25
10,NPDM,≤ 0.25
11,PIRV,≤ 0.25
12,EGSN,≤ 0.25
13,PKCK,≤ 0.25
14,RLKF,≤ 0.25
15,AIND,≤ 0.25
16,GVLN,10.1
17,WISM,≤ 0.25
18,AMSM,15.1
19,AVSF,9.87
20,KMSM,≤ 0.25
21,KKSM,≤ 0.25
22,AQSM,10.4
23,NMSM,≤ 0.25
24,ARSM,4.49
25,ALSM,17
26,AVSM,11.3

row,Variant,enrichment ratio
1,AISM,15.9
2,DRSF,≤ 0.25
3,HYGV,≤ 0.25
4,IFME,≤ 0.25
5,FRHK,≤ 0.25
6,PAGH,≤ 0.25
7,QFCS,≤ 0.25
8,SPYV,≤ 0.25
9,WPGT,≤ 0.25
10,YLNI,≤ 0.25
11,ALHF,≤ 0.25
12,NISM,0.899
13,ANSM,16.6
14,TISM,27.4
15,ANSF,5.47
16,RISM,≤ 0.25
17,ALSF,12.1
18,PLSF,≤ 0.25
19,EYYP,≤ 0.25
20,PMHD,≤ 0.25
21,APSK,≤ 0.25
22,YWYS,≤ 0.25
23,KTMK,≤ 0.25
24,RNCC,≤ 0.25
25,QASK,≤ 0.25
26,KSSQ,≤ 0.25

row,Variant,enrichment ratio
1,QSSQ,11.3
2,FSSQ,≤ 0.25
3,QASQ,23.3
4,TPSQ,≤ 0.25
5,KASQ,≤ 0.25
6,QPSQ,≤ 0.25
7,TSSQ,11.8
8,LWCS,≤ 0.25
9,KPGV,≤ 0.25
10,FAWD,≤ 0.25
11,LEFH,≤ 0.25
12,ELWP,≤ 0.25
13,MRDF,≤ 0.25
14,TCQR,4.53
15,MQCC,11.8
16,MICH,2.87
17,MICC,29.6
18,MQTH,≤ 0.25
19,MQCI,1.41
20,MILH,0.967
21,IQVR,≤ 0.25
22,NDHA,≤ 0.25
23,MDME,≤ 0.25

# — a collection of fitness landscapes (doi:10.1126/science.1257360)
